# PubChem BioAssay (Tox21)
# “And” between values parts separate entries of the source, which are not always exact repeats. Equal entries are not always repeated. Records with an inconclusive call do not appear. A call without a number means that no potency is given here. The source made the active and inactive calls. Calls come from the whole dose curve; as a rule, active = well fitted cell-killing curve with a large enough effect in the repeat runs; inconclusive = weak or mixed curves, or effect the other way; inactive = flat fitted curve, though single readings scatter.
# Assay: qHTS assay to identify small molecule agonists of the estrogen receptor beta (ER-beta) signaling pathway - cell viability counter screen (AID 1259380); note: nearly all actives have a fitted effect of over 30% in size
# Settings: ER-beta-bla HEK293T viability, CellTiter-Glo luminescence, 16 h; series mostly up to 92.4 µM
# Text: National Center for Advancing Translational Sciences [NCATS]
# NIH Chemical Genomics Center [NCGC]
# U.S. Environmental Protection Agency [EPA]
# National Institutes of Environmental Health Sciences [NIEHS]
# National Toxicology Program [NTP]
# U.S. Food and Drug Administration [FDA]
# Estrogen receptor (ER), a nuclear hormone receptor, plays an important role in development, metabolic homeostasis and reproduction. Two subtypes of ER, ER-alpha and ER-beta, have similar expression patterns with some uniqueness in both types. Endocrine disrupting chemicals (EDCs) and their interactions with steroid hormone receptors like ER causes disruption of normal endocrine function. To identify the compounds that activate ER signaling, an ER beta-UAS-bla GripTite cell line (Life Technologies, Madison, WI, USA) containing a beta-lactamase reporter gene under the control of an UAS response element was used to screen Tox21 10K compound library. The cytotoxicity of the Tox21 compound library against the ER-beta-bla cell line was tested in parallel by measuring the cell viability using CellTiter-Glo assay in the same wells.
# Tox21 Assay Protocol Summary:
# ER-beta-UAS-bla HEK293T cells were dispensed at 2,000 cells/5 uL of assay medium containing 2% charcoal stripped FBS per well into black wall/clear-bottom 1536-well plates using a Multidrop Combi (ThermoFisher Scientific, Waltham, MA) dispenser. After the assay plates were incubated at a 37C and 5% CO2 for 6 hr, 23 nL of compounds dissolved in DMSO, positive controls or DMSO only was transferred to the assay plate by a Pintool station (Kalypsys, San Diego, CA). The plates were incubated at 37C and 5% CO2 for 16 hr. Then 1 uL of LiveBLAzerTM B/G FRET substrate was added using a BioRAPTR FRD (Flying Reagent Dispenser, Aurora Discovery, San Diego, CA) and then the plates were incubated at room temperature for 2 hours, and fluorescence intensity was measured by an Envision plate reader (PerkinElmer, Shelton, CT). For cell viability readout that measures cytotoxicity, 4 uL/well of CellTiter-Glo reagent was added into the assay plates using a FRD. After 30 min incubation at room temperature, the luminescence intensity in the plates was measured using a ViewLux (PerkinElmer) plate reader.
# Potency is the fitted concentration of half-maximal effect.
row,Compound,Potency
1,CCOC(=O)C1OC1(C)c1ccccc1 (stereo not given),inactive
2,CN1C(=O)CN=C(c2ccccc2)c2cc([N+](=O)[O-])ccc21,inactive
3,O=C(O)C(F)(F)C(F)(F)C(F)(F)C(F)(F)C(F)(F)C(F)(F)C(F)(F)C(F)(F)F,12.2 µM (active)
4,Cc1nnc(-c2ccccc2)c(=O)n1N,inactive
5,O=C(O)C(F)(F)C(F)(F)C(F)(F)C(F)(F)C(F)(F)F,inactive
6,N#CC1(N=NC2(C#N)CCCCC2)CCCCC1,inactive
7,O=C(NC(=O)c1cc(F)c(F)cc1Cl)Nc1cc(F)ccc1N1CCC(C(=O)O)CC1,inactive
8,CCC[N+](CCC)(CCC)CCC,inactive
9,CC(C)(C#N)C(C)(C)C#N,inactive
10,O=C1CC[C@@]2(O)[C@H]3Cc4ccc(O)c5c4[C@@]2(CCN3CC2CC2)[C@H]1O5,inactive
11,O=C(Cl)OCCOCCOC(=O)Cl,inactive
12,NNCCO,inactive
13,CCCC[P+](CC)(CCCC)CCCC (tested in a mixture with another compound),inactive
14,COc1ccccc1N1CCNCC1,inactive
15,CCCC(C)(COC(N)=O)COC(=O)NC(C)C (stereo not given),inactive
16,C=CCc1ccccc1O,inactive
17,O=C(Cc1ccccc1)OCCc1ccccc1,inactive
18,COc1ccc2c(c1OC)C(=O)O[C@H]2[C@@H]1c2cc3c(cc2CCN1C)OCO3,inactive
19,O=C([O-])c1ccccn1.O=C([O-])c1ccccn1.O=C([O-])c1ccccn1.[Cr+3],inactive
20,c1ccc2sc(SNC3CCCCC3)nc2c1,inactive

row,Compound,Potency
1,FC(Cl)(Cl)C(F)(Cl)Cl,inactive
2,N#CC(C#N)=Cc1ccc(O)c(O)c1,inactive
3,NC(=S)c1c(Cl)cccc1Cl,inactive
4,Cc1ccccc1,inactive
5,CC(=O)OC(c1ccccc1)C(Cl)(Cl)Cl (stereo not given),inactive
6,O=C(N[C@H]1CN2CCC1CC2)c1ccc2c(c1)OCCO2,inactive
7,CCOc1cccc(C2(N3CCN(c4ccccc4)CC3)CCC(C)CC2)c1 (stereo not given),inactive
8,Clc1ccc(Cl)c(Cl)c1,inactive
9,CCCCCCCCCCCC[N+](C)(C)CCOc1ccccc1,21.7 µM (active) and 11.9 µM (active)
10,CCC1(CC)C(=O)NC(=O)NC1=O,inactive
11,O=C(O)c1cc(Cl)ccc1Cl,inactive
12,O=CC=O,inactive
13,OCCSSCCO,inactive
14,CCCCCCCCCCCCCCCl,inactive
15,C=CC(=O)OCC,inactive
16,SCc1ccccc1,inactive
17,C=C(C)C(=O)OCCCCOC(=O)C(=C)C,inactive
18,CN1C[C@H](C(=O)N[C@]2(C)O[C@@]3(O)[C@@H]4CCCN4C(=O)[C@H](Cc4ccccc4)N3C2=O)C=C2c3cccc4[nH]cc(c34)C[C@H]21,21.8 µM (active) and 7.16 µM (active)
19,CN1CC[C@]23c4c5ccc(O)c4O[C@H]2[C@@H](O)CC[C@H]3[C@H]1C5,inactive
20,COc1cc(CC#N)cc(OC)c1OC,inactive
